Measured values: article PMC7862700, “An all-to-all approach to the identification of sequence-specific readers for epigenetic DNA modifications on cytosine”

Experiments:
Experiment in all cases: DAPPL (digital affinity profiling via proximity ligation, sequencing); 10 mM Tris-HCl pH 7.5, 50 mM NaCl, 1 mM DTT, 4% glycerol, room temperature, 30 min; GST-TFs on glutathione beads, 16-mer random dsDNA library, 0.1% formaldehyde crosslink after washing; high values mean tight binding
Conditions in all cases: protein: recombinant; tags: N-terminal GST; dsDNA, one strand shown
FLI1 = target: T1, FLI1 (Homo sapiens, UniProt Q01543 1-452)
T1 sequence: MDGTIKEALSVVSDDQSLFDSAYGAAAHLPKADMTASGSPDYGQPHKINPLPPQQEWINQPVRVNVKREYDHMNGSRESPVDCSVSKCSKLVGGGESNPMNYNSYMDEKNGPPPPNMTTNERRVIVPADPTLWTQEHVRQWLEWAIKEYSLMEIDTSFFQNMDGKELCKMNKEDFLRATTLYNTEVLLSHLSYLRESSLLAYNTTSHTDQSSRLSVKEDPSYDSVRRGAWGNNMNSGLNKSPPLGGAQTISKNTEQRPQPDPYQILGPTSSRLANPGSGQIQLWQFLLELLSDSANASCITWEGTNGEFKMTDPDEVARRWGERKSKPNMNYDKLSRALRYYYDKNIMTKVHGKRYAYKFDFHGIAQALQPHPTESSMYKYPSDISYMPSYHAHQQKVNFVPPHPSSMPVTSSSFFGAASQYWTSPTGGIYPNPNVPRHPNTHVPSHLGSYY
How it was run: (§1)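 Pools were built from human transcription factors expressed in yeast as GST fusions, captured on glutathione beads and DNA-barcoded, along with a tag-only sample. Incubation with 200 nmole of a 16-mer random double-stranded DNA library lasted 30 min at room temperature in Tris/NaCl/DTT/glycerol buffer, and was followed by washing, 0.1% formaldehyde crosslinking, proximity ligation, PCR amplification and Illumina NextSeq500 sequencing. Binding signal is the quotient of each hexamer's read frequency for a factor and its frequency for the tag-only sample.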

ELK1 = target: T2, ELK1 (Homo sapiens, UniProt P19419 1-428)
T2 sequence: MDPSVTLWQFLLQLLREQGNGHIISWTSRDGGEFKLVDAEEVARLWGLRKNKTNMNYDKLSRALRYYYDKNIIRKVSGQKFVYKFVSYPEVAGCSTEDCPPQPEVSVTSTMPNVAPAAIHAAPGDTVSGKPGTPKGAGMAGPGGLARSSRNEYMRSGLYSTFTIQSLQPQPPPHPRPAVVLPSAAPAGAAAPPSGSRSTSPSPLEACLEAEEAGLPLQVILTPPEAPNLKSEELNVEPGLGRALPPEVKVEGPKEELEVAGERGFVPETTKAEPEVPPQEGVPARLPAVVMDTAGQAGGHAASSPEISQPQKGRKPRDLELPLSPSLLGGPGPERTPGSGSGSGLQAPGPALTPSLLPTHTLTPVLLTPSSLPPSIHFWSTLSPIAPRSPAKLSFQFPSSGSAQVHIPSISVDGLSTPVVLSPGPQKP
How it was run: as §1

GABPA = target: T3, GABPA (Homo sapiens, UniProt Q06546 1-454)
T3 sequence: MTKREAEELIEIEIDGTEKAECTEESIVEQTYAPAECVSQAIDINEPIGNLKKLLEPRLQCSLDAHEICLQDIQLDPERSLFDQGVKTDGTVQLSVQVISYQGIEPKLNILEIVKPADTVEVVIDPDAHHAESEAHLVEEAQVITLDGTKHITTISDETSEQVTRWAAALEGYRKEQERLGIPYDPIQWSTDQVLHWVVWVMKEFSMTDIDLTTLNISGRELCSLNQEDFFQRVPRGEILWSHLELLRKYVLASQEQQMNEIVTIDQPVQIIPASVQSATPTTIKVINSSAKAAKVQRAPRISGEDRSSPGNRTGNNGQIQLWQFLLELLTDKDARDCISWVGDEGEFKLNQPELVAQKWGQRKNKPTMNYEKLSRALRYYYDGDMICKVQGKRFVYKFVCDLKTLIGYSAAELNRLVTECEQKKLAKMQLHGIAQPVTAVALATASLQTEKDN
How it was run: as §1

ERG = target: T4, ERG (Homo sapiens, UniProt P11308 1-479)
T4 sequence: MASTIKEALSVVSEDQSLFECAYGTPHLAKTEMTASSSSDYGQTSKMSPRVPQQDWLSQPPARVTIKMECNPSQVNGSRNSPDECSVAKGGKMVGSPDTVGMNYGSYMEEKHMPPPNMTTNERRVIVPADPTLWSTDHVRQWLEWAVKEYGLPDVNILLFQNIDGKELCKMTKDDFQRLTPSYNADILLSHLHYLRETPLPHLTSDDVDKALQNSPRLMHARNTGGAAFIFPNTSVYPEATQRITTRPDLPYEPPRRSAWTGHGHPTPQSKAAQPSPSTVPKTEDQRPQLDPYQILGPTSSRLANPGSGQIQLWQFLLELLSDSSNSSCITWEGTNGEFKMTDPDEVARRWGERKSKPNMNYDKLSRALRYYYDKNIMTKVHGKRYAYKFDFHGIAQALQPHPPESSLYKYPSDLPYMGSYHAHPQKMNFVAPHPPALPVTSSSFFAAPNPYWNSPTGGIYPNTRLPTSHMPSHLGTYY
How it was run: as §1

ELF1 = ELF1 (Homo sapiens, UniProt P32519 1-619)
Chain of ELF1 (P32519 whole entry): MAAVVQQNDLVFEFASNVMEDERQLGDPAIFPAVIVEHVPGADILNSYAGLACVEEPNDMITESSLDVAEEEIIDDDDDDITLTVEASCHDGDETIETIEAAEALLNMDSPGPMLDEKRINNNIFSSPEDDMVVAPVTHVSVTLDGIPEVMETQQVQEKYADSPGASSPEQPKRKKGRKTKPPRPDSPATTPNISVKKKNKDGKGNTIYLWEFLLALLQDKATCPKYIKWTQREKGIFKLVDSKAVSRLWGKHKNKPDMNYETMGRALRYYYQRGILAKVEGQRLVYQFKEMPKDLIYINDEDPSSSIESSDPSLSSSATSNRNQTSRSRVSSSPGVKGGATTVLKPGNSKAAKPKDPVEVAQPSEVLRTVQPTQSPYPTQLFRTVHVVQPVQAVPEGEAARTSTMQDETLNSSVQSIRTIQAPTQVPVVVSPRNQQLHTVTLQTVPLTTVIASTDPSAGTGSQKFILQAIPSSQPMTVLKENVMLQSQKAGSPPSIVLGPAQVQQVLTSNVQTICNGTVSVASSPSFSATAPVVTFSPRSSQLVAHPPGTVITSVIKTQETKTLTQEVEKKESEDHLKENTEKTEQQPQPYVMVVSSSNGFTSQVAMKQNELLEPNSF
How it was run: as §1

EHF = target: T5, EHF (Homo sapiens, UniProt Q9NZC4 1-300)
T5 sequence: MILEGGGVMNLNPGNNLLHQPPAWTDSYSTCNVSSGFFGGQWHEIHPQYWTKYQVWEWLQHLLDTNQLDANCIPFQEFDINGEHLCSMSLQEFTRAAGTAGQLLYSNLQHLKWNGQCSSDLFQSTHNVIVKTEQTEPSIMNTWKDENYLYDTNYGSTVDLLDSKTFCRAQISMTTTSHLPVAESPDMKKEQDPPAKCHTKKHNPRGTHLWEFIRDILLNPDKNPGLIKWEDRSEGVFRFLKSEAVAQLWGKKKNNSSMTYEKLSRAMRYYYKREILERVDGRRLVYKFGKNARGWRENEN
How it was run: as §1

SPI1 = SPI1 (Homo sapiens, UniProt P17947 1-270)
How it was run: as §1

SPIB = SPIB (Homo sapiens, UniProt Q01892 1-262)
Chain of SPIB (Q01892 whole entry): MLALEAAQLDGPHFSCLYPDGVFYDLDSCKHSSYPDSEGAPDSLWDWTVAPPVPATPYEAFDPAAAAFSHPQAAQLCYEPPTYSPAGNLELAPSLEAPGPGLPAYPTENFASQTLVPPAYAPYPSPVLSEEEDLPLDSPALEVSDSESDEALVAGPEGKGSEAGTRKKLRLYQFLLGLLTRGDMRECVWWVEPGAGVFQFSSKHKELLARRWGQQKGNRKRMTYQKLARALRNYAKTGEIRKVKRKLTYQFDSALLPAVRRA
How it was run: as §1

ELK3 = target: T6, ELK3 (Homo sapiens, UniProt P41970 1-407)
T6 sequence: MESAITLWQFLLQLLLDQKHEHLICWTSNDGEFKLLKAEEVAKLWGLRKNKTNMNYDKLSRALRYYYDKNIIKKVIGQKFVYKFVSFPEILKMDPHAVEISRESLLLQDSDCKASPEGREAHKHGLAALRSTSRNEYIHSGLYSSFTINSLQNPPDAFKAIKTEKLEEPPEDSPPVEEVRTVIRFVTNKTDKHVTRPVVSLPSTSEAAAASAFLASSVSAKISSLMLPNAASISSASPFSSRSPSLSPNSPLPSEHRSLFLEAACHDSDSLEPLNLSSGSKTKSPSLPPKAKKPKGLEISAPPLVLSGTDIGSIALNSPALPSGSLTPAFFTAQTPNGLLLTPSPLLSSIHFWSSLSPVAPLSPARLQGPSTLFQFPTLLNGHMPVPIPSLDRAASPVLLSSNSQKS
How it was run: as §1

Row | Sequence | binding signal (FLI1) | binding signal (ELK1) | binding signal (GABPA) | binding signal (ERG) | binding signal (ELF1) | binding signal (EHF) | binding signal (SPI1) | binding signal (SPIB) | binding signal (ELK3)
1 | TAAAGT | 1.22 fold enrichment (6-mer frequency, TF over GST control) | 1.14 fold enrichment (6-mer frequency, TF over GST control) | 1.24 fold enrichment (6-mer frequency, TF over GST control) | 1.17 fold enrichment (6-mer frequency, TF over GST control) | 1.18 fold enrichment (6-mer frequency, TF over GST control) | 1.18 fold enrichment (6-mer frequency, TF over GST control) | 1.21 fold enrichment (6-mer frequency, TF over GST control) | 1.11 fold enrichment (6-mer frequency, TF over GST control) | 1.38 fold enrichment (6-mer frequency, TF over GST control)
2 | TATGGA | 1.07 fold enrichment (6-mer frequency, TF over GST control) | 1.13 fold enrichment (6-mer frequency, TF over GST control) | 1.09 fold enrichment (6-mer frequency, TF over GST control) | 1.15 fold enrichment (6-mer frequency, TF over GST control) | 1.06 fold enrichment (6-mer frequency, TF over GST control) | 1.26 fold enrichment (6-mer frequency, TF over GST control) | 1.07 fold enrichment (6-mer frequency, TF over GST control) | 1.17 fold enrichment (6-mer frequency, TF over GST control) | 1.12 fold enrichment (6-mer frequency, TF over GST control)
3 | AATGCC | 1.06 fold enrichment (6-mer frequency, TF over GST control) | 1.19 fold enrichment (6-mer frequency, TF over GST control) | 1.17 fold enrichment (6-mer frequency, TF over GST control) | 1.18 fold enrichment (6-mer frequency, TF over GST control) | 1.13 fold enrichment (6-mer frequency, TF over GST control) | 1.18 fold enrichment (6-mer frequency, TF over GST control) | 1.06 fold enrichment (6-mer frequency, TF over GST control) | 1.17 fold enrichment (6-mer frequency, TF over GST control) | 1.08 fold enrichment (6-mer frequency, TF over GST control)
4 | TGCTTC | 2.13 fold enrichment (6-mer frequency, TF over GST control) | 2.3 fold enrichment (6-mer frequency, TF over GST control) | 2.09 fold enrichment (6-mer frequency, TF over GST control) | 2.37 fold enrichment (6-mer frequency, TF over GST control) | 2 fold enrichment (6-mer frequency, TF over GST control) | 2.16 fold enrichment (6-mer frequency, TF over GST control) | 2.24 fold enrichment (6-mer frequency, TF over GST control) | 2.31 fold enrichment (6-mer frequency, TF over GST control) | 2.47 fold enrichment (6-mer frequency, TF over GST control)
5 | ACTTCT | 1.49 fold enrichment (6-mer frequency, TF over GST control) | 1.53 fold enrichment (6-mer frequency, TF over GST control) | 1.5 fold enrichment (6-mer frequency, TF over GST control) | 1.43 fold enrichment (6-mer frequency, TF over GST control) | 1.52 fold enrichment (6-mer frequency, TF over GST control) | 1.56 fold enrichment (6-mer frequency, TF over GST control) | 1.62 fold enrichment (6-mer frequency, TF over GST control) | 1.45 fold enrichment (6-mer frequency, TF over GST control) | 1.48 fold enrichment (6-mer frequency, TF over GST control)
6 | ATTTCT | 1.45 fold enrichment (6-mer frequency, TF over GST control) | 1.51 fold enrichment (6-mer frequency, TF over GST control) | 1.51 fold enrichment (6-mer frequency, TF over GST control) | 1.5 fold enrichment (6-mer frequency, TF over GST control) | 1.48 fold enrichment (6-mer frequency, TF over GST control) | 1.3 fold enrichment (6-mer frequency, TF over GST control) | 1.47 fold enrichment (6-mer frequency, TF over GST control) | 1.43 fold enrichment (6-mer frequency, TF over GST control) | 1.32 fold enrichment (6-mer frequency, TF over GST control)
7 | TCTCGG | 1.69 fold enrichment (6-mer frequency, TF over GST control) | 1.41 fold enrichment (6-mer frequency, TF over GST control) | 1.5 fold enrichment (6-mer frequency, TF over GST control) | 1.38 fold enrichment (6-mer frequency, TF over GST control) | 1.46 fold enrichment (6-mer frequency, TF over GST control) | 1.29 fold enrichment (6-mer frequency, TF over GST control) | 1.52 fold enrichment (6-mer frequency, TF over GST control) | 1.44 fold enrichment (6-mer frequency, TF over GST control) | 1.42 fold enrichment (6-mer frequency, TF over GST control)
